Reference: PubChem BioAssay

assay: changes in parasitized red cell lysis, either direction – P. falciparum Indochina, OD700, 3 h, PSAC antagonist project, primary screen (AID 1156); details: P. falciparum-infected erythrocytes, osmotic lysis, higher = more signal, called active from +8 up or from −8 down

z-score, inactive:
CCOC(=O)C1=CCC(c2ccccc2)N(S(=O)(=O)CC[Si](C)(C)C)C1 (stereo not given) -0.0704
O=C1OCCC/C=C\[C@H]2OC34C=CCN(CCN5CCOCC5)C(=O)[C@H]3N(CCCO)C(=O)[C@@H]4C12 (stereo not given in full) -0.893
COc1cc2c(cc1O)C=[N+](Cc1cccc(OC(F)(F)F)c1)CC2 -0.747
COc1ccc(C(=O)Nc2cccc(CN3C(=O)[C@]4(O[C@H](CCO)[C@@H]([Si](C)(C)c5ccc(OC)cc5)[C@@H]4C)c4ccccc43)c2)cc1 0.374
CCCCCN1CC=CC23O[C@@H]4/C=C\CCCOC(=O)C4[C@H]2C(=O)N(C(CO)C(C)C)[C@@H]3C1=O (stereo not given in full) 0.29
O=C1O[C@H](c2ccccc2)[C@H](c2ccccc2)N2[C@H]1[C@@H](C(=O)NC[C@H](O)c1ccccc1)[C@]1(C(=O)Nc3ccccc31)[C@H]2c1ccc(OCCO)cc1 0.179
CCOC(=O)[C@H]1CC=C2CC1C(=O)N1CCC[C@@H]1[C@@H]2O[Si](C)(C)C(C)(C)C (stereo not given in full) -0.42
CCN(CC)c1ccc(N2CC=CC34O[C@@H]5/C=C\CCCOC(=O)C5[C@H]3C(=O)N(CCO)[C@@H]4C2=O)cc1 (stereo not given in full) 0.227
COCCOC(=O)N1C(=O)[C@@]2(c3cc(C#CC4=CCCCC4)ccc31)[C@H](C(=O)Nc1nc3ccccc3s1)[C@H]1C(=O)O[C@H](c3ccccc3)[C@H](c3ccccc3)N1[C@@H]2c1ccc(OCCO)cc1 -0.218
CN1C(=O)C2C=CC(C(O)c3ccc(I)cc3)N(N3CCCCC3)C2C1=O (stereo not given) 1.33
CC1CC/C=C\[C@H]2OC34C=CCN(c5ccc(Cl)cc5)C(=O)[C@H]3N(CCO)C(=O)[C@]4(C)C2C(=O)O1 (stereo not given in full) 0.0852
COCCOC(=O)N1C(=O)[C@@]2(c3cc(C#Cc4ccc(OC)cc4)ccc31)[C@H](c1ccc(O)cc1)N1[C@H](c3ccccc3)[C@H](c3ccccc3)OC(=O)[C@H]1[C@@H]2C(=O)NC[C@H](O)c1ccccc1 0.38
COc1ccc([Si](C)(C)[C@H]2[C@H](CCn3cc([C@H](O)c4ccccc4)nn3)O[C@@]3(C(=O)N(Cc4cccc(N5CCOC5=O)c4)c4ccccc43)[C@@H]2C)cc1 -0.295
CN1C(=O)C2C=CC(C(O)C3=C[C@H]4C[C@@H](C3)C4(C)C)N(Nc3ccccc3)C2C1=O (stereo not given in full) -0.0209
CC(=O)NCCCC[C@@H]1NC(=O)[C@@H]2C[C@H](C(=O)NCCCCN(C)C)[C@H](c3cccc(OCCO)c3)N2C1=O -0.0825
COc1ccc(CCNC(=O)[C@@]2(C)c3ccccc3C(=O)N(Cc3cc(F)cc(C(F)(F)F)c3)[C@H]2c2ccc(CO)cc2)cc1 1.24
C=CCOC(=O)[C@H]1[C@@H]2C(=O)O[C@@H](c3ccccc3)[C@@H](c3ccccc3)N2[C@@H](c2ccc(OCCOC(=O)[C@@H]3C[C@@H]4C(=O)N[C@@H](CCCC[N+](C)(C)C)C(=O)N4[C@@H]3c3ccc(O)cc3)cc2)[C@]12C(=O)Nc1ccccc12 4.3
O=C1OCCC/C=C\[C@H]2OC34C=CCN(Cc5ccccc5)C(=O)[C@H]3N(CCCCCCO)C(=O)[C@@H]4C12 (stereo not given in full) 0.59
C=C(CCCC)C(=O)CC[C@H](OC(C)=O)c1cccc(OCCO)c1 1.57
CC(C)N1C(=O)[C@@]2(Cc3ccccc31)c1ccccc1C(=O)N(C1CCCCC1)[C@H]2c1ccc(CO)cc1 0.516
COCCOC(=O)N1C(=O)[C@@]2(c3cc(C#CC4(O)CCCCCC4)ccc31)[C@H](c1ccc(O)cc1)N1[C@H](c3ccccc3)[C@H](c3ccccc3)OC(=O)[C@H]1[C@@H]2C(=O)Nc1nc2ccccc2s1 0.207
O=C1O[C@@H](c2ccccc2)[C@@H](c2ccccc2)N2[C@@H](c3ccccc3OCCO)[C@]3(C(=O)Nc4ccc(C#CC5=CCCCC5)cc43)[C@@H](C(=O)Nc3nc4ccccc4s3)[C@H]12 1.37
C=CCOC(=O)[C@@H]1[C@H]2C(=O)O[C@H](c3ccccc3)[C@H](c3ccccc3)N2[C@H](c2ccc(OCCOC(=O)[C@@H]3C[C@@H]4C(=O)N5CCC[C@H]5C(=O)N4[C@@H]3c3ccc(O)cc3)cc2)[C@@]12C(=O)Nc1ccc(I)cc12 2.43
C=CCNC(=O)[C@H]1[C@@H]2C(=O)O[C@@H](c3ccccc3)[C@@H](c3ccccc3)N2[C@@H](c2ccc(OCCO)cc2)[C@]12C(=O)N(C(=O)OCCOC)c1ccccc12 1.22
COc1ccc(C(=O)O[C@H]2CC[C@]3(C)C4=C(CCC3C2(C)C)[C@]2(C)CC[C@H]([C@H](C)CCCC(C)C)[C@@]2(C)CC4)cc1 (stereo not given in full) -0.246
